Marburg entry inh: inhibitors of Marburg virus binding or cell entry. Marburg virus pseudotyped entry inhibition, cell reporter. Potency, µM (top dose mostly 37.8 µM), for the others: at the top dose activity change, negative = inhibition, hits mostly inhibitors. 300,000 tested, 1.8% active. AID 540276; calls by dose curve; tested in HEK293 cells
FMDV inh: foot and mouth disease virus antiviral activity; FMDV antiviral cell-based qHTS; Potency, µM (highest dose often 57.9 µM), for inactives: at the highest dose activity change, negative = inhibition, actives largely listed as inhibitors; 410,000 tested, 1.2% active; calls by dose curve; tested in HEK293T cells; further: read-out not given here; nearly all actives have a fitted effect of over 45% in size
LASV entry inh: inhibitors of Lassa virus binding or cell entry; 300,000 tested, 1.2% active; Lassa virus pseudotype entry inhibition, cell reporter; Potency, µM (doses to about 37.9 µM), inactives show at the highest dose activity change, negative = inhibition, usual class: inhibitors; calls by dose curve; tested in HEK293 cells; further: nearly all actives have a fitted effect of over 50% in size
Sm TGR inh: inhibitors of Schistosoma mansoni thioredoxin glutathione reductase; purified TGR, DTNB reduction, TNB absorbance 405 nm; Potency, µM (doses to about 114 µM), inactives show top-dose activity change, negative = inhibition, actives largely listed as inhibitors; 360,000 tested, 3% active; Q962Y6; further: nearly all actives have a fitted effect of over 60% in size
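TGR 20 nM + NADPH 100 uM (dispensed conc.), cpd preinc 15 min RT; start with NADPH (500 uM addition) then DTNB (15 mM addition). Kinetic TNB absorbance, 405 nm filter. Four-parameter Hill fit across titration.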
HCV inh: inhibitors of hepatitis C virus infection | Huh7.5.1 HCVcc-Cre infection, luciferase reporter, 44 h | Potency, µM (top dose mostly 41.8 µM), for the others: at the top dose activity change, negative = inhibition, usual class: inhibitors | 340,000 tested, 3.4% active
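Cells (1,000/well) were plated 4 h before compound, then infected with HCVcc-Cre virus (~0.5 moi). After 44 h further culture, infection was read as luciferase luminescence following a 15 min substrate incubation at room temperature.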
RE007 growth inh: less growth of the S. pombe RE007 Vpr strain; S. pombe RE007 Vpr strain, BacTiter-Glo ATP luminescence, 24 h; Potency, µM (highest dose often 92.2 µM), for the others: at the top dose activity change, negative = less growth, most hits filed as inhibitors; 360,000 tested, 0.21% active; active means well fitted falling curve with a large enough effect; inconclusive means small, poorly fitted or top-dose-only effect; inactive means no such curve, though single readings can be large or run the other way; further: nearly all actives have a fitted effect of over 50% in size
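Fission yeast RE007 carrying one integrated HIV-1 vpr copy, seeded at OD 0.01 in PMG+AL medium with 23 nL pinned compound. Grown 24 h at 30 degrees; viability read by BacTiter-Glo luminescence after 5 min.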
Active calls of the source: *; [ ] = remark or other dose. In the library only some 7.2% were active in any assay of this set; here they are far more common. Unless noted, the call rests on the fitted dose curve; in most records, active means well fitted curve in the direction sought with a large enough effect; inconclusive means small, poorly fitted or top-dose-only effect, or another doubt; inactive means no such curve, though single readings can be large; an effect the other way counts as inactive or inconclusive. On the % scale 0 is the no-effect control and ±100 the full control effect; potency means the concentration at half of the fitted maximal effect.

COc1ccc(N2CCN(C(=O)CCCOc3cc(=O)n(C)c4ccccc34)CC2)cc1 was read as Marburg entry inh inconclusive, FMDV inh inconclusive, LASV entry inh 9%, Sm TGR inh -12%, HCV inh -11% and RE007 growth inh -2%.
Screening Cc1ccc(S(=O)(=O)Cc2ccc(C(=O)N3CCc4ccccc4C3)o2)cc1 returned FMDV inh -13%, Sm TGR inh 40µM*, HCV inh -13% and RE007 growth inh 14%.
`O=C(Nc1ccccc1C(F)(F)F)c1noc2c1CCCC2` gave Marburg entry inh inconclusive, FMDV inh 31%, LASV entry inh 6%[46.1 µM] and Sm TGR inh 9%.
For Cc1onc(-c2ccccc2)c1C(=O)NC(=S)NNC(=O)c1ccc(O)cc1 the results were Marburg entry inh inconclusive, FMDV inh inconclusive, LASV entry inh inconclusive, Sm TGR inh -11%, HCV inh inconclusive and RE007 growth inh -21%.
Cc1ccc2nsnc2c1S(=O)(=O)N(Cc1ccco1)Cc1cc2ccc(C)c(C)c2[nH]c1=O was read as Marburg entry inh 1.6µM*, FMDV inh -21%, LASV entry inh inconclusive, Sm TGR inh inconclusive, HCV inh 2% and RE007 growth inh 13%.
Screening COc1ccc(C(=O)N/C(=C\c2ccc(-c3cccc([N+](=O)[O-])c3)o2)C(=O)NCCCN2CCOCC2)cc1 returned FMDV inh inconclusive and RE007 growth inh 1%.
Screening O=C(Nc1cc(F)ccc1F)c1cc2nc(-c3ccco3)cc(C(F)(F)Cl)n2n1 returned FMDV inh -5%, LASV entry inh -2%[46.1 µM] and Sm TGR inh 22µM*.
Screening Clc1cccc(Nc2nc(-c3cccnc3)cs2)c1 returned FMDV inh -2%, Sm TGR inh 3%[57.1 µM], HCV inh 2.8µM* and RE007 growth inh 3%.
For COc1ccc(CCC(=O)N/N=C(\C)c2ccc3c(c2)OCO3)cc1 the results were Marburg entry inh 13%, FMDV inh -10%, LASV entry inh 0.35µM*, Sm TGR inh -4%, HCV inh -21% and RE007 growth inh -7%.
Screening C[n+]1cccc(C2C(C#N)=C(N)Oc3c2ccc2ccccc32)c1 (configuration not stated) returned Marburg entry inh inconclusive, FMDV inh 19%, LASV entry inh inconclusive, Sm TGR inh 40µM*, HCV inh 4% and RE007 growth inh -13%.
Screening O=C1CCC2S/C(=C/Nc3ccc(C(F)(F)F)cc3)C(=O)N12 (configuration not stated) returned Marburg entry inh inconclusive, FMDV inh 8.9µM*, LASV entry inh inconclusive, Sm TGR inh -4%, HCV inh 18% and RE007 growth inh 15%.
For COc1cccc(/C=C2/Sc3ccc(C(=O)NCCN4CCCCCC4)cc3NC2=O)c1 the results were FMDV inh -4%, Sm TGR inh -12%, HCV inh 5.6µM* and RE007 growth inh 2%.
`CN1CCN(C(=O)c2ccc(S(=O)(=O)N(C)c3ccccc3)cc2)CC1` gave FMDV inh -26% and RE007 growth inh 4%.
For COC(=O)c1c(SC)nc2ccccc2c1OCc1ccc(Cl)cc1 the results were FMDV inh -19%, LASV entry inh -1%[46.1 µM] and Sm TGR inh -1%.
Screening CCOc1nc(Nc2ccc([N+](=O)[O-])cc2)nc(NC(C)(C)C)n1 returned Marburg entry inh inconclusive, FMDV inh -9%, LASV entry inh inconclusive, Sm TGR inh -2%, HCV inh inconclusive and RE007 growth inh 3%.
`CCOC(=O)c1cc(-c2ccccc2)sc1NC(=O)CN1C(=O)NC(CC)(c2ccccc2)C1=O` (configuration not stated) gave Marburg entry inh -19%, FMDV inh -2%, LASV entry inh -3%, Sm TGR inh -20%, HCV inh -16% and RE007 growth inh 15%[3.69 µM].
Screening CCOc1cc(N2CCOCC2)c(OCC)cc1NC(C)C(=O)N1CCN(CC)CC1 (configuration not stated) returned Marburg entry inh -1%[46.1 µM], FMDV inh -6%, LASV entry inh -7%, Sm TGR inh -33%, HCV inh 8% and RE007 growth inh -15%.

Assay outcomes as filed in PubChem BioAssay.
